Screens as filed in PubChem.
In the library only some 0.51% were active in any assay of this set; here they are far more common.
E coli growth-1: bacterial growth inhibition, counter-screen for AddAB inhibitors; E. coli V3065 growth, OD600 absorbance, 18 h; inhibition, % at 11.9 µM; 0.27% of 330,000 active;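 active = inhibition above the campaign's mean inhibition across all tested compounds plus 3 SD, cut at about 9.9% in these data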;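 also: uninfected addAB+ strain grown without phage in ampicillin broth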
p-CIP stab down: lowers stability of the mouse p/CIP coactivator protein; 0.01% of 290,000 active; F442A p/CIP-EGFP cells, EGFP fluorescence, 16 h; Q05BA5; decrease of EGFP signal, % at 10 µM;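 active = EGFP signal decrease of at least 30% at 10 µM or well 3 SD below plate mean, unless failing retest; inactive = the rest, including hits failing retest or dose response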
Target sequence (Q05BA5 1-1403): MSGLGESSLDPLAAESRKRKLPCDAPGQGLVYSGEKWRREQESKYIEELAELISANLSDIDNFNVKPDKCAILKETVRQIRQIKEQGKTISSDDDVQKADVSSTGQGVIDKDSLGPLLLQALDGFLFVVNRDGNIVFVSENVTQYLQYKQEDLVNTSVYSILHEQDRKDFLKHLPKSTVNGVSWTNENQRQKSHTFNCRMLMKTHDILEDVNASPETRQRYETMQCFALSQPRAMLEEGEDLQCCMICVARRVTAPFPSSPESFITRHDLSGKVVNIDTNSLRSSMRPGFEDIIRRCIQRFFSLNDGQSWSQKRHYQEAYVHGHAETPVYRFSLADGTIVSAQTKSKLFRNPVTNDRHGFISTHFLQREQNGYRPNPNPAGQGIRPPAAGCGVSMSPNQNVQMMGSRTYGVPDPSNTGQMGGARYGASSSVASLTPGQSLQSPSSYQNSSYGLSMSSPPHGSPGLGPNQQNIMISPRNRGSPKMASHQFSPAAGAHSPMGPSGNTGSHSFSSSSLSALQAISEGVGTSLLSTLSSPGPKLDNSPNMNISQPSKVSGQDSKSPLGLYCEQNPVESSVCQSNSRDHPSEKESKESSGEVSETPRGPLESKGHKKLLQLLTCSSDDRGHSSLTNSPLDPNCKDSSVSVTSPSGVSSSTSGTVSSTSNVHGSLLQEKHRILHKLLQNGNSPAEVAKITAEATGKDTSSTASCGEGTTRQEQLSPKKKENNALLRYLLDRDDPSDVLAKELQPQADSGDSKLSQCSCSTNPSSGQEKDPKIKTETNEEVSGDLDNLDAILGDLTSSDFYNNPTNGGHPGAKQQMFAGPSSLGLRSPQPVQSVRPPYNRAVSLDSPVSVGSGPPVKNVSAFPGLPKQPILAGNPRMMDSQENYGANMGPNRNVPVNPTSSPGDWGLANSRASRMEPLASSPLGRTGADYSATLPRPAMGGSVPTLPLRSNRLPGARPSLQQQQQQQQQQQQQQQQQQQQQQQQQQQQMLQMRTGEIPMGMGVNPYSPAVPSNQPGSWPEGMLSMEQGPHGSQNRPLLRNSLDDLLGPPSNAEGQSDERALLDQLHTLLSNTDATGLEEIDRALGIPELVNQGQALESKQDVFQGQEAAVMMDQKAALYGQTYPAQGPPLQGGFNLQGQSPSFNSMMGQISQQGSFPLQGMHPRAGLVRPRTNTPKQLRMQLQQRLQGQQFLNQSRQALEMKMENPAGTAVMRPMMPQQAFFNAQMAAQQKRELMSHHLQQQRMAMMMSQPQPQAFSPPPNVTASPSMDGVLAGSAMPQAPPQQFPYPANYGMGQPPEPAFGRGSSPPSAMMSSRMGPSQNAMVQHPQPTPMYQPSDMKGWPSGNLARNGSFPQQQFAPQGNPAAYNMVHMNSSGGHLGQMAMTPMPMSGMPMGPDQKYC
AddAB inh: less growth of phage-infected E. coli with AddAB. inhibition, % at 11.9 µM. 0.29% of 330,000 active. E. coli expressing H. pylori AddAB, absorbance growth; in the data active = inhibition above about 12%
phage Ecoli inh: E. coli growth loss with phage present; growth absorbance; inhibition, % at 11.9 µM; 0.26% of 360,000 active; AID 651602; in the data active = inhibition above about 11%
Tat export inh: inhibitors of E. coli Tat protein transport; E. coli MC4100 TorA-mCherry Tat export, fluorescence; inhibition, % at 10 µM; 0.036% of 340,000 active;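 active = mean replicate inhibition at least 50% and at least half of replicates individually reaching 50%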;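 also: exported cargo escapes ClpAP degradation while cytoplasmic cargo is degraded and loses fluorescence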
E coli growth-2: blocks Escherichia coli growth; OD600, 23 h; stronger effect = lower value; 0.21% of 330,000 active; AID 1053175; OD600 absorbance (no concentration beside the values);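 active = OD600 absorbance below the run mean of sample wells minus 3.6 SD, in any replicate, cut at about 0.56 in these data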
AddAB confirm: growth loss of T4-infected E. coli expressing H. pylori AddAB, confirmed; shares compounds with AddAB inh; E. coli V3065 expressing H. pylori AddAB, T4 phage, OD; T4 phage with gene 2 nonsense mutations; inhibition, % at 11.9 µM; 64% of 880 active;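 active = mean inhibition above a set limit taken from the earlier primary screen, cut at about 13% in these data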;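 also: higher means less bacterial growth since AddAB block lets phage replicate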
RecBCD counter: counter-screen: growth loss of RecBCD+ E. coli with mutant T4 phage | shares compounds with AddAB inh | E. coli V66 + mutant T4 phage, OD growth | inhibition, % at 11.9 µM | 73% of 880 active;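 active = mean inhibition above the mean of solvent-only control wells plus 3 SD, cut at about 4% in these data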;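 also: optical density read after an 18 h incubation at 37 °C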
bact viab count: counter-screen: bacterial growth inhibition | shares compounds with AddAB inh | bacterial viability, absorbance (AddAB counterscreen) | inhibition, % at 11.9 µM | 35% of 880 active; in the data active = inhibition above about 25%
Each line names hits and unclear results; the compound was inactive in the other large screens (follow-up assays come after a bar, where shown); ! = not confirmed by another sample.

Cc1c(Cl)cccc1NC(=S)NCc1ccccc1Cl	AddAB inh 18 | AddAB confirm 17 | RecBCD counter 23 | bact viab count inactive
NC1=NC[C@@H](CC2CCCCC2)N1CCc1cc(C(F)(F)F)cc(C(F)(F)F)c1	E coli growth-2 0.0625 (no result: p-CIP stab down, phage Ecoli inh)
Cc1cc(N)n(-c2ccc(S(=O)(=O)c3ccc(C(C)C)cc3)cc2)n1	none
COc1ccc2c(c1)[n+](=O)c(C(C)=O)c(C)n2[O-]	none
O=C(CSc1nc2nn(-c3ccccc3)c(=O)c-2c2n1CCCCC2)Nc1ccc(F)c(F)c1	none (no result: p-CIP stab down)
CC(C)(C)OC(=O)CNC(=O)c1nc[nH]c1C(=O)N1CCN(c2ccccc2)CC1	none (no result: E coli growth-2)
CCOC(=O)N1CCN(C(=O)CCCn2c(=S)[nH]c3ccsc3c2=O)CC1	E coli growth-1 24, AddAB inh 25 | AddAB confirm inactive | RecBCD counter inactive | bact viab count inactive
Cc1cc(NN=Cc2cccc(Cl)c2)nc(NCc2ccccc2)n1	none (no result: E coli growth-1, p-CIP stab down, AddAB inh, phage Ecoli inh, Tat export inh)
O=C(CSc1nnc(-c2ccccc2)n1-c1ccc(Cl)cc1)N/N=C/c1ccco1	E coli growth-1 11 (no result: E coli growth-2)
c1ccc(-c2nnc(-c3ccccn3)nn2)nc1	none (no result: p-CIP stab down)
NC(=O)NN=Cc1ccc([N+](=O)[O-])o1	E coli growth-2 0.064 (no result: E coli growth-1, p-CIP stab down, AddAB inh, phage Ecoli inh, Tat export inh)
O=C(Nc1cccnc1)Nc1cc(Cl)cc(Cl)c1	E coli growth-2 0.5
C[C@H](CO)N1C[C@H](C)[C@@H](CN(C)Cc2ccc(-c3ccccc3)cc2)OCc2cnnn2CCCC1=O	none (no result: E coli growth-1, p-CIP stab down, AddAB inh, Tat export inh, E coli growth-2)
O=C(O)c1cn(-c2ccc(N3CCCC3)c(F)c2)c2c(F)c(F)c(F)cc2c1=O	E coli growth-1 17.0, AddAB inh 22.0, E coli growth-2 0.464 | AddAB confirm 21.4 | RecBCD counter inactive | bact viab count inactive
CCOC(=O)N1CCN(C(=O)c2cccc(N3C(=O)NC4CC3(C)Oc3ccccc34)c2)CC1 (stereo unspecified)	none
Cc1cccc(-c2cc(=O)c(C(=O)O)cn2-c2ccc(F)cc2F)c1	none
O=C(Oc1ccc(Cl)c2cccnc12)c1cccnc1	E coli growth-2 0.372
COc1ccccc1CNC(=O)C(CCSC)NC(=O)c1cccc(S(=O)(=O)N2CCOCC2)c1 (stereo unspecified)	none (no result: p-CIP stab down)
Cc1cc(N/N=C/c2ccc([N+](=O)[O-])o2)nc2ccccc12	E coli growth-1 32, AddAB inh 50 (no result: E coli growth-2) | AddAB confirm 43 | RecBCD counter 4.9 | bact viab count inactive
O=C(CN1CCCc2ccccc21)N/N=C/c1c(O)ccc2ccccc12	E coli growth-1 11, AddAB inh 15 (no result: E coli growth-2) | AddAB confirm inactive | RecBCD counter 5.3 | bact viab count inactive
O=c1cc(CN2CC(O)Cc3ccc4ccccc4c32)nc2sccn12 (stereo unspecified)	none
Oc1c(CN2CCCCC2)cc(COCc2ccccc2)c2cccnc12	none (no result: E coli growth-2)
O=C(Nc1cccc(Cl)c1)Nc1cccc(Cl)c1	none
O=[N+]([O-])c1nn(-c2ccc3c(c2)OCCO3)n(O)c1=NCCCO	E coli growth-1 14
CCOc1ccccc1-c1cc(NC)ncn1	none (no result: E coli growth-1, p-CIP stab down, AddAB inh, Tat export inh, E coli growth-2)
COC(=O)c1cc(=O)n(CCc2ccc(OC)cc2)c(=Nc2ccc(F)c(Cl)c2)s1	none
S=c1nc[nH]c2c1ncn2C1CCCO1 (stereo unspecified)	E coli growth-1 22, AddAB inh 26 (no result: E coli growth-2) | AddAB confirm inactive | RecBCD counter inactive | bact viab count inactive
COc1cc2c(cc1OC)-c1nnc(C)n1C(C)(C)C2	none
COc1ccc(OCC(O)CNC(=O)c2ccc(Br)cc2)cc1 (stereo unspecified)	none
COCCNC(=O)[C@H]1C[C@@H]1[C@H](NP(=O)(c1ccccc1)c1ccccc1)c1ccccc1	none (no result: phage Ecoli inh, E coli growth-2)
N#Cc1c(NC(=O)c2ccc([N+](=O)[O-])o2)sc2c1CCC2	E coli growth-1 11, AddAB inh 16 | AddAB confirm 64 | RecBCD counter 7.3 | bact viab count inactive
O=C(CCC(=O)Nc1ccc(Cl)cc1Cl)NN=Cc1ccc([N+](=O)[O-])o1	E coli growth-2 0.41 (no result: E coli growth-1, p-CIP stab down, AddAB inh, phage Ecoli inh, Tat export inh)
CCCCCCCOC(=O)C[N+](C)(C)CCOC1CC2CCC1(C)C2(C)C (stereo unspecified)	E coli growth-2 0.32 (no result: E coli growth-1, AddAB inh)
C=CCN(C#N)c1nc(OC)nc(N2CCCC2)n1	none
O=C(O)CN1C(=O)/C(=C\c2cc(Br)ccc2OCc2ccc(Cl)cc2)SC1=S	none (no result: E coli growth-1, AddAB inh)
COc1c(N2CCNC(C)C2)c(F)cc2c(=O)c(C(=O)O)cn(C3CC3)c12 (stereo unspecified)	E coli growth-1 102, AddAB inh 100, E coli growth-2 0.061 (no result: p-CIP stab down, phage Ecoli inh, Tat export inh) | AddAB confirm 101 | RecBCD counter 101 | bact viab count 103
NC1CCN(c2nc3c(cc2F)c(=O)c(C(=O)O)cn3-c2ccc(F)cc2F)C1 (stereo unspecified)	E coli growth-1 102, AddAB inh 101, phage Ecoli inh 101, Tat export inh 72, E coli growth-2 0.07 (no result: p-CIP stab down) | AddAB confirm 97 | RecBCD counter 100 | bact viab count 100
CN(C)C(=O)C[n+]1cccc(/C=N/O)c1	none (no result: E coli growth-2)
CCc1nc(SCC(=O)Nc2ccccc2Cl)n[nH]1	none
CN(CCOCCOc1ccc(Cl)cc1Br)Cc1ccccc1	p-CIP stab down 38
CC(C)C[C@@H]1CN=C(N)N1C[C@@H]1CCCN1C[C@@H](C(C)C)N1C[C@@H](Cc2ccccc2)N(CCCC2CCCC2)C1=N	E coli growth-2 0.46 (no result: p-CIP stab down)
CN(CCOc1ccccc1Cl)Cc1ccccc1	none
O=C(CNc1ccccc1)NN=Cc1ccc([N+](=O)[O-])o1	E coli growth-2 0.49 (no result: E coli growth-1, p-CIP stab down, AddAB inh, phage Ecoli inh, Tat export inh)
Fc1ccc2[nH]c3c(NCc4ccccc4)ncnc3c2c1	E coli growth-2 0.45
CN(C)C1CCN(Cc2cc(COCc3ccccc3)c3cccnc3c2O)C1 (stereo unspecified)	E coli growth-1 10.3 (no result: p-CIP stab down, phage Ecoli inh, E coli growth-2)
O=C(NCC(c1ccco1)N1CCN(c2ccccc2F)CC1)c1ccc2c(c1)OCO2 (stereo unspecified)	none (no result: p-CIP stab down)
Cc1cc(C)n(C(N)=NC(=O)c2ccc([N+](=O)[O-])cc2)n1	p-CIP stab down 42
O=C(NCc1cccnc1)Nc1ccc2c(c1)OCO2	AddAB inh 14 | AddAB confirm inactive | RecBCD counter inactive | bact viab count inactive
CNCC(Cc1ccccc1)NCC(CC1CCCCC1)NCCCc1ccccc1 (stereo unspecified)	E coli growth-2 0.47 (no result: E coli growth-1, p-CIP stab down, AddAB inh, phage Ecoli inh, Tat export inh)
Oc1ccc(CN2CCC(Cc3ccccc3)CC2)c2cccnc12	E coli growth-2 0.458 (no result: E coli growth-1, AddAB inh, Tat export inh)
O=C(NNC(=S)NC(=O)c1ccco1)c1ccc(NC(=O)c2ccccc2)cc1	none
O=C(NCc1nc2ccccc2[nH]1)c1ccc(Cl)c(S(=O)(=O)N2CCCC2)c1	AddAB inh 16 | AddAB confirm inactive | RecBCD counter 4.0 | bact viab count inactive
CN1CCN(c2c(F)cc3c(=O)c(C(=O)O)cn(CCF)c3c2F)CC1	none (no result: E coli growth-1, AddAB inh, phage Ecoli inh, Tat export inh, E coli growth-2)
C/C(CC(=O)Nc1cc(C)ccn1)=N\NC(=O)c1cccc(C)c1	none (no result: E coli growth-2)
Oc1cc(Cl)cc(Cl)c1Cl	E coli growth-2 0.27 (no result: p-CIP stab down)
COc1ccc(S(=O)(=O)N2CCOCC2)cc1NC(=O)CSc1nnnn1C1CC1	none (no result: p-CIP stab down)
CN1C(=O)C(N=Nc2ccc([N+](=O)[O-])cc2)SC1=S (stereo unspecified)	E coli growth-2 0.449 (no result: E coli growth-1, p-CIP stab down, AddAB inh)
CC(=O)NNC(=S)NC(=O)c1ccc(C)cc1	none
O=C(Nc1nc(-c2cccs2)c(C(=O)C(F)(F)F)s1)c1ccco1	E coli growth-1 96, AddAB inh 99 | AddAB confirm inactive | RecBCD counter inactive | bact viab count inactive
